The list is not random: actives were taken first. Their share in the collection is about 19%.
IL-1B inflam inh: blocks inflammasome-driven IL-1 beta release. THP-1 LPS/ATP IL-1B secretion, AlphaLISA, 16 h; hits give low values. activity change, % at 57.5 µM. actives 4.7% (n = 360,000). AID 743279; in the data active = activity change below about -50%; inconclusive = mostly about -30% to -49%
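THP-1 cells pretreated 1 hr with compounds (up to 57.5 uM final), then stimulated with LPS (250 ng/mL final) plus ATP (1.25 mM final); secreted IL-1B measured by AlphaLISA after 16 hr, decreased signal indicating inhibition.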
HT1080-NT tox: kills 2HG-producing HT-1080-NT fibrosarcoma cells. HT-1080-NT fibrosarcoma viability, CellTiter-Glo ATP luminescence, 48 h. Potency, µM (series often up to 46.1 µM), for the others: top-dose activity, negative = less viability, hits mostly cytotoxic. actives 1.6% (n = 360,000). AID 686970;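 also: NT is the 2HG producing partner of a matched IDH1 knockdown line; potency is read from the fitted curve at half-maximal effect; 0% = DMSO-treated cells and -100% = media-only wells without cells; nearly all actives have a fitted effect of over 55% in size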
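750 cells/well, RPMI + 5% FBS; 2 h settle, compound pin-transfer, 48 h at 37 degrees C. CellTiter-Glo 10 min RT, luminescence. Normalized to DMSO and media-only wells.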
HT1080 IDH1KD tx: HT-1080 IDH1 knockdown cell toxicity (counter line) | HT-1080 IDH1 knockdown viability, ATP luminescence, 48 h | Potency, µM (titrated, usually from 46.1 µM), for inactives: at the highest dose activity, negative = toxicity, usual class: cytotoxic | actives 2% (n = 360,000);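 also: potency is read from the fitted curve at half-maximal effect; 0% = DMSO wells and -100% = cell-free medium wells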
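HT-1080-IDH1KD cells (IDH1 knocked down), 750/well in RPMI with 5% FBS, treated with compound 48 h at 37 degrees C. Viability by CellTiter-Glo luminescence, normalised to DMSO and no-cell wells; concentration-response curves classed.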
DT40 TDP1 CPT: growth inhibition of DT40 Tdp1-/-;hTDP1 cells with camptothecin (screen for TDP1 inhibitors); chicken DT40 Tdp1-/-;hTDP1 cells + 20 nM CPT, ATP luminescence, 48 h; actives 12% (n = 420,000); Potency, µM (highest dose often 46.2 µM), for inactives: at the top dose activity change, negative = growth inhibition, hits mostly inhibitors; also: potency is read from the fitted curve at half-maximal effect; nearly all actives have a fitted effect of over 55% in size
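Chicken DT40 Tdp1-/- cells complemented with human TDP1, 400 cells/well, exposed to compounds plus 20 nM camptothecin for at least 48 h at 37 C; viability read as ATP content by CellTiter-Glo luminescence.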
ELG1 DNA repair: blocks ELG1-dependent DNA repair in HEK293T cells. actives 2.3% (n = 330,000). HEK293T ELG1-luciferase reporter, luminescence, 16 h; DNA damage induced by 5-fluorouridine. AID 504467. Potency, µM (top dose mostly 46.1 µM), for the others: at the highest dose activity change, negative = inhibition, most hits filed as inhibitors; also: potency is read from the fitted curve at half-maximal effect; nearly all actives have a fitted effect of over 55% in size
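Overnight (16 hr) co-exposure of 2,000 cells/well to 5-fluorouridine and compound at 37 °C preceded detection. Luciferase was quantified via ONE-Glo luminescence; loss of signal denotes inhibition.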
TDP1 cell noCPT: qHTS for Inhibitors of human tyrosyl-DNA phosphodiesterase 1 (TDP1): qHTS in cells in absence of CPT. Potency, µM (top dose mostly 46.2 µM), for inactives: top-dose activity change, negative = growth inhibition, most hits filed as inhibitors. DT40 Tdp1-/- hTDP1 cells, no CPT, ATP luminescence, 48 h. actives 15% (n = 420,000); also: potency is read from the fitted curve at half-maximal effect; nearly all actives have a fitted effect of over 55% in size
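Seeded 400 DT40-hTDP1 cells/well (vehicle DMSO, no 20 nM CPT); pinned compounds; ≥48 hr at 37 °C; CellTiter-Glo luminescence as viability measure.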
An asterisk follows results filed as active; [ ] = remark or other dose. Unless noted, calls follow the shape of the dose curve; as a rule, active = well fitted curve in the direction sought with a large enough effect; inconclusive = small, poorly fitted or top-dose-only effect, or another doubt; inactive = no such curve, though single readings can be large; an effect the other way counts as inactive or inconclusive. Unless noted, % is scaled to controls: 0 for no effect and ±100 for the full control effect.

`CCc1ccc(OCC(=O)Nc2ccc(-c3nc4ncccc4o3)cc2)cc1` gave DT40 TDP1 CPT -16.4% and TDP1 cell noCPT -9.7%.
COCCn1nnnc1C(c1ccccn1)N1CCN(c2cc(Cl)ccc2C)CC1 (configuration not stated) was read as IL-1B inflam inh -2.2, HT1080-NT tox -0.1%, HT1080 IDH1KD tx -8.3%, DT40 TDP1 CPT inconclusive, ELG1 DNA repair -10.4% and TDP1 cell noCPT inconclusive.
For COc1ccc2[nH]c3c(N4CCN(Cc5ccc6c(c5)OCO6)CC4)ncnc3c2c1 the results were IL-1B inflam inh inconclusive, HT1080-NT tox 20.6µM*, HT1080 IDH1KD tx inconclusive, DT40 TDP1 CPT 14.6µM*, ELG1 DNA repair 25.9µM* and TDP1 cell noCPT 23.1µM*.
`COc1ccc(S(=O)(=O)Nc2ncccc2C)c2ccccc12` gave IL-1B inflam inh -22.5, HT1080-NT tox -2.1%, HT1080 IDH1KD tx -1.1%, DT40 TDP1 CPT 4.6%, ELG1 DNA repair inconclusive and TDP1 cell noCPT -13.5%.
`Cc1cccc(C(=O)N2c3ncnn3C3(CCCCC3)[C@@H]3CCCC[C@@H]32)c1` gave DT40 TDP1 CPT inconclusive and TDP1 cell noCPT 23.1µM*.
For O=C(c1ccc2nc[nH]c2c1)N1CCN(c2ncc(C(F)(F)F)cc2Cl)CC1 the results were IL-1B inflam inh -13.5, HT1080-NT tox -1.3%, HT1080 IDH1KD tx -15.5%, DT40 TDP1 CPT 14.6µM*, ELG1 DNA repair inconclusive and TDP1 cell noCPT 18.4µM*.
CCN(CC(=O)Nc1c(F)cccc1F)C(=O)c1cccc(S(=O)(=O)N2CCN(c3ccccc3)CC2)c1 was read as IL-1B inflam inh -4.9, HT1080-NT tox -2.1%, HT1080 IDH1KD tx 0.9%, DT40 TDP1 CPT inconclusive, ELG1 DNA repair inconclusive and TDP1 cell noCPT inconclusive.
`COc1ccc(NC(=O)COC(=O)c2ccc(S(=O)(=O)N3CCCCC3)cc2)c(OC)c1` gave IL-1B inflam inh -5.2, HT1080-NT tox 2.0%, HT1080 IDH1KD tx -1.0%, DT40 TDP1 CPT -8.6% and TDP1 cell noCPT -3.9%.
Screening CN1CCC(N(C)C(=O)c2cccc(S(=O)(=O)N3CCc4ccccc43)c2)CC1 returned IL-1B inflam inh -23.8, HT1080-NT tox -7.6%, HT1080 IDH1KD tx -4.5%, DT40 TDP1 CPT -14.9%, ELG1 DNA repair inconclusive and TDP1 cell noCPT -8.4%.
N#C/C(=C\c1cccn1S(=O)(=O)c1ccccc1)S(=O)(=O)c1ccc(F)cc1 was read as IL-1B inflam inh 24.8, HT1080-NT tox 6.3%, HT1080 IDH1KD tx 3.8%, DT40 TDP1 CPT -11.8% and TDP1 cell noCPT -20.0%.
For COC(=O)c1cc2oc3ccccc3c2n1CC(=O)Nc1cccc(SC)c1 the results were DT40 TDP1 CPT inconclusive and TDP1 cell noCPT -25.0%.
For O=c1cc(-c2ccccc2)n2c(SCc3ccccc3Cl)nnc2[nH]1 the results were DT40 TDP1 CPT 4.4% and TDP1 cell noCPT -0.8%.
`COc1ccc(C(=O)N(Cc2ccc(N(C)C)cc2)Cc2ccco2)cc1Cl` gave DT40 TDP1 CPT 16.4µM* and TDP1 cell noCPT 14.6µM*.
`CCN1C=CC2=C(C#N)C(N)C(C#N)(C#N)C(c3ccccc3C(F)(F)F)C2C1` (configuration not stated) gave IL-1B inflam inh -7.8, HT1080-NT tox -3.5%, HT1080 IDH1KD tx -9.5%, DT40 TDP1 CPT inconclusive, ELG1 DNA repair 2.5% and TDP1 cell noCPT 23.1µM*.
COc1ccc(NC(=O)C2CCCN(c3ncnc4onc(C)c34)C2)cc1OC (configuration not stated) was read as DT40 TDP1 CPT inconclusive and TDP1 cell noCPT 23.1µM*.
For Cc1cc(C)c(S(=O)(=O)N2CCCCC2CCNC(=O)C(=O)NCc2cccnc2)c(C)c1 (configuration not stated) the results were IL-1B inflam inh 0.0, HT1080-NT tox -0.5%, HT1080 IDH1KD tx 8.0%, DT40 TDP1 CPT 11.6µM*, ELG1 DNA repair -18.3% and TDP1 cell noCPT inconclusive.
Screening CC(C(=O)Nc1nc(-c2ccc(F)c(F)c2)cs1)N1C(=O)C2CC=CCC2C1=O (configuration not stated) returned IL-1B inflam inh -4.0, HT1080-NT tox 2.1%, HT1080 IDH1KD tx 2.0%, DT40 TDP1 CPT inconclusive, ELG1 DNA repair inconclusive and TDP1 cell noCPT 23.1µM*.
For COc1cc(/C=C/C(=O)Nc2ccc(C)cc2)cc(OC)c1OC the results were IL-1B inflam inh 14.8, HT1080-NT tox -4.3%, HT1080 IDH1KD tx -8.3%, DT40 TDP1 CPT inconclusive, ELG1 DNA repair inconclusive and TDP1 cell noCPT 16.4µM*.
`O=C(c1ccccc1F)N1CCN(c2ccc([N+](=O)[O-])c3ncccc23)CC1` gave IL-1B inflam inh -3.1, HT1080-NT tox -5.0%, HT1080 IDH1KD tx -14.7%, DT40 TDP1 CPT 14.6µM*, ELG1 DNA repair inconclusive and TDP1 cell noCPT 20.6µM*.
`CN(C)c1ccc(C(C(=O)NCc2ccccc2)N(Cc2cccnc2)C(=O)c2snc(C(N)=O)c2N)cc1` (configuration not stated) gave IL-1B inflam inh -19.5, HT1080-NT tox -12.4%, HT1080 IDH1KD tx -27.1%, DT40 TDP1 CPT 20.6µM*, ELG1 DNA repair inconclusive and TDP1 cell noCPT 16.4µM*.
Screening C=C1CCC[C@]2(C)C[C@H]3OC(=O)C(CNC(C)CC)[C@H]3CC12 (some centres not stated) returned IL-1B inflam inh -96.2*, HT1080-NT tox inconclusive, HT1080 IDH1KD tx inconclusive, DT40 TDP1 CPT inconclusive, ELG1 DNA repair -4.2% and TDP1 cell noCPT inconclusive.
CC1CCCCN1C(=O)c1cnn2c1NC(=C1CC1)C=C2C(F)F (configuration not stated) was read as HT1080-NT tox 6.6%, HT1080 IDH1KD tx 1.4%, DT40 TDP1 CPT 10.1% and TDP1 cell noCPT inconclusive.
Screening COc1cc(OC)cc(C2=Cc3ccc(OC)cc3C(CC(C)=O)N2c2ccc(C#CC3(O)CCCCC3)cc2)c1 (configuration not stated) returned IL-1B inflam inh -24.2, HT1080-NT tox -17.1%, HT1080 IDH1KD tx -24.2%, DT40 TDP1 CPT inconclusive and TDP1 cell noCPT 20.6µM*.
For CCOC(=O)C1CCN(c2cc(C)nc3cc(-c4cccc(F)c4)nn23)CC1 the results were IL-1B inflam inh 8.7, HT1080-NT tox 8.1%, HT1080 IDH1KD tx 15.0%, DT40 TDP1 CPT inconclusive, ELG1 DNA repair inconclusive and TDP1 cell noCPT inconclusive.
COc1cc(C(C(=O)NC(C)(C)C)N(Cc2ccccc2)C(=O)c2cnccn2)cc(OC)c1OC (configuration not stated) was read as IL-1B inflam inh 0.2, HT1080-NT tox 5.4%, HT1080 IDH1KD tx 4.3%, DT40 TDP1 CPT -0.2%, ELG1 DNA repair -9.2% and TDP1 cell noCPT -5.3%.
